# Measurements as given in ChEMBL document CHEMBL1961873, “Compounds: GSK PKIS; Assays: Nanosyn kinase panel” (2012).
# Where “and” joins values, the source holds several entries; their conditions need not be identical. Equal entries are not always repeated.
# Assays:
# [1] = molecular target: T1, Aurora kinase A (Homo sapiens) (UniProt O14965); conditions: at 1 µM;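 further: values are mean percent inhibition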
# T1 sequence (whole entry): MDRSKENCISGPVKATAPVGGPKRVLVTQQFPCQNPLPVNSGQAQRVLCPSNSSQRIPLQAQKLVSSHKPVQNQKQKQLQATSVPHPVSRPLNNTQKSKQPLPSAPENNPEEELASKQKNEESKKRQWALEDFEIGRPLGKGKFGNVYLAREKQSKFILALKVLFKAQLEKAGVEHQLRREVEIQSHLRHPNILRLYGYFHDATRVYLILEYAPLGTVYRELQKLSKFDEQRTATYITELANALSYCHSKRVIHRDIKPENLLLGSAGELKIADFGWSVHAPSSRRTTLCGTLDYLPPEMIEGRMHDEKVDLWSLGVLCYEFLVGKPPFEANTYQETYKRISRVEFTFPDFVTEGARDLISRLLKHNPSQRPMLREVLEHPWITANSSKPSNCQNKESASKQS
# [2] = molecular target: Aurora kinase B (Homo sapiens) (UniProt Q96GD4); conditions: at 0.1 µM
# Aurora kinase B (Homo sapiens), sequence (Q96GD4 whole entry): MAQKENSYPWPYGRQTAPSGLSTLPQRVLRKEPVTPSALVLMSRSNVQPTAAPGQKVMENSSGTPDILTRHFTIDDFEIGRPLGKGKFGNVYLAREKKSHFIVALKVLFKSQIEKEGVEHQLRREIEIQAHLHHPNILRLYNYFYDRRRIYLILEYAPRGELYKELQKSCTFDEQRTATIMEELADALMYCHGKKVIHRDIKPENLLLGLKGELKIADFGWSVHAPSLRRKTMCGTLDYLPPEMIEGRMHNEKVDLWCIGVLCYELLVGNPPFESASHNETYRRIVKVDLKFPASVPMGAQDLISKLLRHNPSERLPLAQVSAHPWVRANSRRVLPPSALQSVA
# [3] = molecular target: Aurora kinase B (Homo sapiens) (UniProt Q96GD4); conditions: at 1 µM
# [4] = molecular target: T2, Aurora kinase C (Homo sapiens) (UniProt Q9UQB9); conditions: at 0.1 µM
# T2 sequence (whole entry): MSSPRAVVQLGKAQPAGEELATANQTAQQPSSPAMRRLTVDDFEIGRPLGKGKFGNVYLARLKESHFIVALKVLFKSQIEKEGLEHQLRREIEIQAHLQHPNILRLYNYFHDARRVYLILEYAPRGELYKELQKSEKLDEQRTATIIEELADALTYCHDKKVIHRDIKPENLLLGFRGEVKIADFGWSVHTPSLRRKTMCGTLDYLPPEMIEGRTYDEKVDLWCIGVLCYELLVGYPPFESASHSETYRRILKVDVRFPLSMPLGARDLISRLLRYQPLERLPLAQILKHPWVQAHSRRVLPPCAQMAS
# [5] = molecular target: T2, Aurora kinase C (Homo sapiens); conditions: at 1 µM
# [6] = molecular target: Serine/threonine-protein kinase 10 (Homo sapiens) (UniProt O94804); conditions: at 0.1 µM
# Serine/threonine-protein kinase 10 (Homo sapiens), sequence (O94804 whole entry, looked up): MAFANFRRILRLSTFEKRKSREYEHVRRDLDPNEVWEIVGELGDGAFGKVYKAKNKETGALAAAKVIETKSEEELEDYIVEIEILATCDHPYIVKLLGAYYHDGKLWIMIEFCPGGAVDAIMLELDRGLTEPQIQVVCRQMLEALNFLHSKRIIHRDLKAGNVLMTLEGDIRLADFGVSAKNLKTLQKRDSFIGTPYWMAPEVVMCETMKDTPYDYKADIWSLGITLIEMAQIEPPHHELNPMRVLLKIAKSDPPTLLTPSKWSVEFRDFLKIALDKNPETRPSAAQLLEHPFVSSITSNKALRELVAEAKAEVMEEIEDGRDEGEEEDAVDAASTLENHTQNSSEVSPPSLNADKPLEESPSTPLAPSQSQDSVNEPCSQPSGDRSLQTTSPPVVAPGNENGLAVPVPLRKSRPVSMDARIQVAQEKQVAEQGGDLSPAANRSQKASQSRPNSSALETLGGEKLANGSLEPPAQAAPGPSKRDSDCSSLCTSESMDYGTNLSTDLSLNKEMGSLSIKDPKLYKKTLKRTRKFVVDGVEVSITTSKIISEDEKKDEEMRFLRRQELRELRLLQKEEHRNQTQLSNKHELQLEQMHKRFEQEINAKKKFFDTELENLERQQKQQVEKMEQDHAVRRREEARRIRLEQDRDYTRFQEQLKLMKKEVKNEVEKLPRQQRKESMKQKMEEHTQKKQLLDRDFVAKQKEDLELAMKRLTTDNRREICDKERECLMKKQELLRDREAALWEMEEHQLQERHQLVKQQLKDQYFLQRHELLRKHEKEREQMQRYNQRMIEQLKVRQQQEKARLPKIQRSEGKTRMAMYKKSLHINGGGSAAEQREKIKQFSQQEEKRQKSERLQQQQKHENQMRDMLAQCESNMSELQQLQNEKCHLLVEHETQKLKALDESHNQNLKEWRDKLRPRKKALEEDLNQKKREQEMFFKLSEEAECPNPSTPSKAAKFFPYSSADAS
# [7] = molecular target: Serine/threonine-protein kinase 10 (Homo sapiens) (UniProt O94804); conditions: at 1 µM
# [8] = molecular target: T3, Mitogen-activated protein kinase kinase kinase kinase 2 (Homo sapiens) (UniProt Q12851); conditions: at 0.1 µM
# T3 sequence (whole entry): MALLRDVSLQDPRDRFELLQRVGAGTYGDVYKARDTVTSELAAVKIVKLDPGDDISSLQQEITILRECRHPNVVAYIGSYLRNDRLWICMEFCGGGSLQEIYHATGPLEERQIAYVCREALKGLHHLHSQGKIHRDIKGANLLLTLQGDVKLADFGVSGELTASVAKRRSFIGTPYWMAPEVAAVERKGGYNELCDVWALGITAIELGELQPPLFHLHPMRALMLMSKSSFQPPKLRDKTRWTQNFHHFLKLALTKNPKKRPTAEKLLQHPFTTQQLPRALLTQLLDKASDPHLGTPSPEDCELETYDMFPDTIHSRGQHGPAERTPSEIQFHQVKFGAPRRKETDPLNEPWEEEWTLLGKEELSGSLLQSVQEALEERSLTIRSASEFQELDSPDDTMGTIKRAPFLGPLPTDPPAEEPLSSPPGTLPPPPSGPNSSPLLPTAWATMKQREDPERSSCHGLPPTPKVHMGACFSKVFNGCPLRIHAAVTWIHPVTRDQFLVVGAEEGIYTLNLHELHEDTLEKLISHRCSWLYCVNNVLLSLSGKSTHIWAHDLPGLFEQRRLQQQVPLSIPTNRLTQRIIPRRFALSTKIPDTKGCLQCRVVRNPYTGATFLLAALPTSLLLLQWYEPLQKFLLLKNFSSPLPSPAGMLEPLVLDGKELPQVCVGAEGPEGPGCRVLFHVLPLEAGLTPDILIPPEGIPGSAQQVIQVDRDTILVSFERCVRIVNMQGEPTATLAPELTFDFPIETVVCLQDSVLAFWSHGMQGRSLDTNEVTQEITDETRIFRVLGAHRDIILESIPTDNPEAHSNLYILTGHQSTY
# [9] = molecular target: T3, Mitogen-activated protein kinase kinase kinase kinase 2 (Homo sapiens); conditions: at 1 µM
# [10] = molecular target: Mitogen-activated protein kinase kinase kinase kinase 4 (Homo sapiens) (UniProt O95819); conditions: at 0.1 µM
# Mitogen-activated protein kinase kinase kinase kinase 4 (Homo sapiens), sequence (O95819 2-1239 limits assumed): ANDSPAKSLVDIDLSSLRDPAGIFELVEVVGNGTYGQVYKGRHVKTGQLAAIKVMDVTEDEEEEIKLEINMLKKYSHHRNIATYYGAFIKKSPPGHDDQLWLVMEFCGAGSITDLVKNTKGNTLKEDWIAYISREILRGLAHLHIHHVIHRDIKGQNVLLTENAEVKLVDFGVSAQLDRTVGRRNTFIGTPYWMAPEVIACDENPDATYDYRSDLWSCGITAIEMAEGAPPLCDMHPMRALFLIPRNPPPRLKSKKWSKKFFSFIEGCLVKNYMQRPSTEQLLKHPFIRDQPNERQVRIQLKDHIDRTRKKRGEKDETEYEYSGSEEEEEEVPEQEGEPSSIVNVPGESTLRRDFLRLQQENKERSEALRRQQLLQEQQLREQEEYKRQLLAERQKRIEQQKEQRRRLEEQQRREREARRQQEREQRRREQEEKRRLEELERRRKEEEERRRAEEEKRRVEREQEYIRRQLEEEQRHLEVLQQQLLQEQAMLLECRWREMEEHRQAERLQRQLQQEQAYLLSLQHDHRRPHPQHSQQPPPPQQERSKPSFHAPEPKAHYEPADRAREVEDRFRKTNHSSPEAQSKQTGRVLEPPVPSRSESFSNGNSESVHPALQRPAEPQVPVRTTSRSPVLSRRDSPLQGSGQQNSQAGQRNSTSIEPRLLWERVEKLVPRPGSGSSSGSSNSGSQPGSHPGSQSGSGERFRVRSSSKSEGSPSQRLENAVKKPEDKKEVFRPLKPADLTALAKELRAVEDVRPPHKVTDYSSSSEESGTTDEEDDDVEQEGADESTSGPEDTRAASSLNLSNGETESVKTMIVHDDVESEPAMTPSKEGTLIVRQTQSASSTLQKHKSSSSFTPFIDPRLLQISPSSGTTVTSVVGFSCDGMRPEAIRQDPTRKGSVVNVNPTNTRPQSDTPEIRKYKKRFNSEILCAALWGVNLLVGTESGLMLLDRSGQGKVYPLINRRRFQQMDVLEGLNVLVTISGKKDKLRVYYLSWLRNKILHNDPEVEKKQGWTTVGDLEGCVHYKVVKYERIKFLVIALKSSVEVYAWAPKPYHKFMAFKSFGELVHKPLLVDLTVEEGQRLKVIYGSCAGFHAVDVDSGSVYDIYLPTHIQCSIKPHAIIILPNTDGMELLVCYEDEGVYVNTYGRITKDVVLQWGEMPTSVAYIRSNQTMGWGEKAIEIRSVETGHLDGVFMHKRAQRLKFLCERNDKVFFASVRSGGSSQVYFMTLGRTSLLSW
# [11] = molecular target: Mitogen-activated protein kinase kinase kinase kinase 4 (Homo sapiens) (UniProt O95819); conditions: at 1 µM
# [12] = molecular target: Dual specificity mitogen-activated protein kinase kinase 1 (Homo sapiens) (UniProt Q02750); conditions: at 0.1 µM
# Dual specificity mitogen-activated protein kinase kinase 1 (Homo sapiens), sequence (Q02750 whole entry): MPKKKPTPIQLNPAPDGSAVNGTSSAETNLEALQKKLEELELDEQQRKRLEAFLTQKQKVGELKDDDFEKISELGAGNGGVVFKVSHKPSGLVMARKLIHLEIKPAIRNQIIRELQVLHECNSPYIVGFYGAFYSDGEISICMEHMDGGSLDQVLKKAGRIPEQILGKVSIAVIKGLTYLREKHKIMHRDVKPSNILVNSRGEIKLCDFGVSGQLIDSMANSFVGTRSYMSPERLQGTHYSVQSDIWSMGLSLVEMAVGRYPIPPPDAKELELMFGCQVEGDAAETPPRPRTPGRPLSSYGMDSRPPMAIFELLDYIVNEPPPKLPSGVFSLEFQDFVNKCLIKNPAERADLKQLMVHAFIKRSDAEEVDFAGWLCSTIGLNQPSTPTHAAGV
# [13] = molecular target: Dual specificity mitogen-activated protein kinase kinase 1 (Homo sapiens) (UniProt Q02750); conditions: at 1 µM
# [14] = molecular target: Misshapen-like kinase 1 (Homo sapiens) (UniProt Q8N4C8); conditions: at 0.1 µM
# Misshapen-like kinase 1 (Homo sapiens), sequence (Q8N4C8 whole entry, looked up): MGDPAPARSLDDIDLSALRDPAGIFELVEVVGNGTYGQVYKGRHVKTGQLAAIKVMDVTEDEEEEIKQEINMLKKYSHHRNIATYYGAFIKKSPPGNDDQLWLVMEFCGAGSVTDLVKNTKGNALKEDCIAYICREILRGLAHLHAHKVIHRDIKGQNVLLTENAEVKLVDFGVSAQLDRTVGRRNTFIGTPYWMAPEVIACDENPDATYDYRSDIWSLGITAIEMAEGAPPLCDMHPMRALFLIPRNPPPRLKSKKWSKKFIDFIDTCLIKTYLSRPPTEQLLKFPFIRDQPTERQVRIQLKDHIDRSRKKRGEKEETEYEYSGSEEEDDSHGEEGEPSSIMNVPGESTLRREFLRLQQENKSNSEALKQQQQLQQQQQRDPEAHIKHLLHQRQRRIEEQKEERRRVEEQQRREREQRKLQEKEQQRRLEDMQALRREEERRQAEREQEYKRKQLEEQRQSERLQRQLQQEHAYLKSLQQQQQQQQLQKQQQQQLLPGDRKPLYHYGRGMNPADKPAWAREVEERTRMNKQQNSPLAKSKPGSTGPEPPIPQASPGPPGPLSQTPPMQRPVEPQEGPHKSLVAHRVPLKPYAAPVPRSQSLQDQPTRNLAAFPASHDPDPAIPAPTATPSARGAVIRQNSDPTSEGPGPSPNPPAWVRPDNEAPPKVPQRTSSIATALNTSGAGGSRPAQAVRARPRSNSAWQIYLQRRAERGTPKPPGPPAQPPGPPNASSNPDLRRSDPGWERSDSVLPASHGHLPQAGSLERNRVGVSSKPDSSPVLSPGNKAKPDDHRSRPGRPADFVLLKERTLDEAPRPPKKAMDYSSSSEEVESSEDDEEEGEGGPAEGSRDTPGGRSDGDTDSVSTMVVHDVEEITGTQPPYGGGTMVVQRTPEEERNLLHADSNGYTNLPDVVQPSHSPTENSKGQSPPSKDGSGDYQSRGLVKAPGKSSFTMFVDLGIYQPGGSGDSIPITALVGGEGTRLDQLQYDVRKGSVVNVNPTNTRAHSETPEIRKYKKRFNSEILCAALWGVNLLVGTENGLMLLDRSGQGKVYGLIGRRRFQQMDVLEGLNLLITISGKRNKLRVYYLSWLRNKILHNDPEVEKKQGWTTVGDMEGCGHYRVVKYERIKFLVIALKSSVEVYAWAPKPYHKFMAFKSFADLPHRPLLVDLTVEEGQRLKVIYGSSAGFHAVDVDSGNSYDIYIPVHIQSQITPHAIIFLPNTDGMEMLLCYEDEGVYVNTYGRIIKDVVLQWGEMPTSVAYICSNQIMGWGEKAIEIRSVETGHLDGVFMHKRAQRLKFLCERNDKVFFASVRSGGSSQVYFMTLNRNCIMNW
# [15] = molecular target: Misshapen-like kinase 1 (Homo sapiens) (UniProt Q8N4C8); conditions: at 1 µM
# [16] = molecular target: T4, Serine/threonine-protein kinase 4 (Homo sapiens) (UniProt Q13043); conditions: at 0.1 µM
# T4 sequence (whole entry): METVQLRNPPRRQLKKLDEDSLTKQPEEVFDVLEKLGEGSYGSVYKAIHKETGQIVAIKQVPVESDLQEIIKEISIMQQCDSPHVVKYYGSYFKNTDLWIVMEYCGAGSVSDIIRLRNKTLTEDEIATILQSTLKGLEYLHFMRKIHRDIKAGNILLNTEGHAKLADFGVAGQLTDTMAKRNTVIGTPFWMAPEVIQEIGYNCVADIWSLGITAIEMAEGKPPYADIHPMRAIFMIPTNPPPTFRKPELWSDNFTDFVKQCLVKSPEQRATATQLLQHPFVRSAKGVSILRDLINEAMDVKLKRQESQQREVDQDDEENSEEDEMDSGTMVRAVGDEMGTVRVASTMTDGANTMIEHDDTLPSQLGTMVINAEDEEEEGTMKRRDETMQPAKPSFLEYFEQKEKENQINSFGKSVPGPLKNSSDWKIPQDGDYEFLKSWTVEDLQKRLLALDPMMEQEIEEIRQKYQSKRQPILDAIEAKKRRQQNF
# [17] = molecular target: T4, Serine/threonine-protein kinase 4 (Homo sapiens); conditions: at 1 µM
# [18] = molecular target: T5, Serine/threonine-protein kinase 3 (Homo sapiens) (UniProt Q13188); conditions: at 0.1 µM
# T5 sequence (whole entry): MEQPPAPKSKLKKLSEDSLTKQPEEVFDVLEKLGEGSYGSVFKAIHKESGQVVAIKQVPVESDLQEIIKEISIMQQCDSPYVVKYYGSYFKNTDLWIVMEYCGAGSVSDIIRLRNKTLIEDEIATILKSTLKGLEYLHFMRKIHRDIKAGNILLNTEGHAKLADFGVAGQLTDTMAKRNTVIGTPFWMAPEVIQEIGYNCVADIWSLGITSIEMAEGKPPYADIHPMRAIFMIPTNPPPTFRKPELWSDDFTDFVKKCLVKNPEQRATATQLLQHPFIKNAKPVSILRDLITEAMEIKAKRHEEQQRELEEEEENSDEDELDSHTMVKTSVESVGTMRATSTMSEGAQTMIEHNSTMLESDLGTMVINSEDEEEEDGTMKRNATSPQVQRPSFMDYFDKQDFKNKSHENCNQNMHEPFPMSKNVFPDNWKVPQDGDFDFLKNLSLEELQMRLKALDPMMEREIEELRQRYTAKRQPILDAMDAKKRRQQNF
# [19] = molecular target: T5, Serine/threonine-protein kinase 3 (Homo sapiens); conditions: at 1 µM
# [20] = molecular target: Serine/threonine-protein kinase 26 (Homo sapiens) (UniProt Q9P289); conditions: at 0.1 µM
# Serine/threonine-protein kinase 26 (Homo sapiens), sequence (Q9P289 2-416 limits assumed): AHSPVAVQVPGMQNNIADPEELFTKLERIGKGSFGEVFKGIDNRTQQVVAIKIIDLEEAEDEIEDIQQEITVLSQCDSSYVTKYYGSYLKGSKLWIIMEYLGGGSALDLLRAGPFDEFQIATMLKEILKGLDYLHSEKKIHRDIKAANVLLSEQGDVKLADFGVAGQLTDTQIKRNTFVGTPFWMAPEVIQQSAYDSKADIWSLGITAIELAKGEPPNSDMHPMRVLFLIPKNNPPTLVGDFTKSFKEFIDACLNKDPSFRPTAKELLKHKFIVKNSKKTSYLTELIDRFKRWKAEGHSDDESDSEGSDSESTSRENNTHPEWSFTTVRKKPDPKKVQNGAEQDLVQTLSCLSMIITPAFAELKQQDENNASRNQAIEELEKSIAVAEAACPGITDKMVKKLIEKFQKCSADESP
Compound,inhibition [1],inhibition [2],inhibition [3],inhibition [4],inhibition [5],inhibition [6],inhibition [7],inhibition [8],inhibition [9],inhibition [10],inhibition [11],inhibition [12],inhibition [13],inhibition [14],inhibition [15],inhibition [16],inhibition [17],inhibition [18],inhibition [19],inhibition [20]
COc1ccc(Nc2ncc(-c3ccccc3)o2)cc1OC,75.4%,8.72%,51.1%,10.2%,82.2%,-1.08%,11.2%,3.92%,14.3%,8.63%,48.3%,0.51%,2.06%,7.04%,35.5%,0.86%,4.87%,-0.13%,2.73%,-0.79%
O=C1Nc2ccccc2/C1=C1\CCc2cc(O)ccc21,70.9%,44.8%,80.5%,53.7%,93.4%,6.67%,16.1%,12.1%,52.6%,23.3%,66.8%,7.68%,9.97%,17.6%,58.9%,20.8%,58.5%,15.1%,52.4%,-4.52%
NS(=O)(=O)c1cccc(N/C=C2\C(=O)Nc3ccccc32)c1,47.6%,6.68%,40.5%,7.7%,76.7%,4.31%,9.72%,4.14%,28.9%,23.3%,78.2%,4.87%,5.35%,18.4%,70.2%,7.24%,26.1%,5.78%,21.2%,-1.63%
CN1CCC(n2cnc(-c3ccc(F)cc3)c2-c2ccnc(NCCO)n2)CC1,9.26%,4.23%,4.96%,1.22%,-3.16%,4.56%,8.57%,1.01%,1.59%,7.52%,17.5%,4.13%,5.25%,7.76%,15.8%,7.06%,10.4%,7.55%,9.48%,-1.24%
COC(=O)Nc1nc2cc(Oc3ccc(NC(=O)Nc4ccccc4)cc3)ccc2[nH]1,3.53%,11.9%,24.9%,28.9%,42.6%,9.63%,14.7%,1.5%,0.87%,3.39%,12.9%,3.88%,2.45%,5.15%,11.3%,3.7%,4.62%,5.39%,6.48%,-0.23%
COc1ccc(-c2nn3ncccc3c2-c2ccnc(Nc3ccc(F)c(F)c3)n2)cc1,28.5%,4.36%,14.3%,1.75%,6.44%,7.15%,23.5%,2.1%,1.49%,8.56%,16.4%,6.07%,3.87%,9.98%,13.8%,6.88%,11.6%,5.53%,10.2%,-0.41%
CC1=C(C(=O)Nc2ccc3[nH]ncc3c2)C(c2ccc(F)cc2)N=C(c2ccc(C(F)(F)F)nc2)N1 (stereo not given),51%,3.38%,16.9%,3.47%,21.3%,0.31%,2.22%,1.59%,2.35%,2.89%,2.92%,-0.07%,3.43%,4.22%,2.06%,2.29%,2.27%,2.18%,0.56%,-0.24%
CN1CCN(Cc2ccc(-c3cc4ncnc(Nc5ccc(OCc6cccc(F)c6)c(Cl)c5)c4s3)o2)CC1,6.51% and 11.8%,16% and 13%,45.6% and 53%,4.18% and 3.42%,26.1% and 40.5%,17.4% and 22.1%,56.8% and 67%,2.1% and 1.95%,13% and 8.01%,2.96% and 6.93%,8.74% and 16.5%,3.63% and 7.76%,3.91% and 8.23%,4.62% and 8.19%,7.44% and 13.7%,2.15% and 5.51%,5.38% and 9.4%,1.94% and 6.66%,4.21% and 9.14%,-0.84% and -1.22%
FC(F)(F)CNc1nccc(-c2cnn3ncccc23)n1,1.83%,1.65%,4.22%,0.63%,2.77%,2.56%,6.33%,-0.83%,1.5%,1.9%,3.37%,1.61%,2.41%,3.42%,3.44%,3.65%,3.82%,6.06%,6.67%,-0.96%
